About 79,000 compounds went through this panel and 15% of them were active in at least one assay; those are over-represented in the sample as a whole. Unmarked numbers belong to inactive results. Activity calls are given as the source filed them. No stated cut-off is given here; in the data, active means growth inhibition above about 70%; inactive means the rest.
Assays:
[1] = NCI Yeast Anticancer Drug Screen. Data for the rad50 strain (AID 155);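 further: 0% = growth of vehicle-only cultures of the same strain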; conditions: S. cerevisiae rad50 strain growth inhibition, active compounds read high
Procedure, shortened: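 Yeast carrying a defined DNA repair defect were exposed to test compounds, and growth was compared with vehicle-treated controls to give percent inhibition.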

[2] = NCI Yeast Anticancer Drug Screen. Data for the mec2-1 strain (AID 157); conditions: S. cerevisiae mec2-1 strain, active compounds read high
Procedure, shortened: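 Each compound was tested on mec2-1 yeast, a strain altered in DNA damage repair or cell cycle control. Growth inhibition is reported relative to vehicle.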

[3] = NCI Yeast Anticancer Drug Screen. Data for the sgs1 mgt1 strain (AID 161);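 further: 0% = growth of cultures given vehicle only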; conditions: S. cerevisiae sgs1 mgt1 strain, active compounds read high
Procedure, shortened: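 Read-out: growth inhibition vs vehicle controls. Cells: mutant yeast strain deficient in DNA damage repair.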

[4] = NCI Yeast Anticancer Drug Screen. Data for the cln2 rad14 strain (AID 165);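 further: 0% = growth equal to vehicle treated cultures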; conditions: S. cerevisiae cln2 rad14 strain, active compounds read high
Procedure, shortened: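 Test compounds were added to cln2 rad14 yeast cultures; inhibition of growth was then determined by comparison with vehicle treatment.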

[5] = NCI Yeast Anticancer Drug Screen. Data for the bub3 strain (AID 167); conditions: S. cerevisiae bub3 mutant strain, active compounds read high
Procedure, shortened: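 Compounds were applied to a genetically altered yeast strain carrying a cell-cycle control defect. Growth inhibition was scored against vehicle-treated controls.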

[6] = NCI Yeast Anticancer Drug Screen. Data for the mlh1 rad18 strain (AID 175); conditions: S. cerevisiae mlh1 rad18 strain growth inhibition, active compounds read high
Procedure, shortened: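 Inhibition values reflect reduced growth of mutant yeast versus vehicle-treated controls following compound exposure; the mutations affect DNA damage repair.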

[7] = at 5.0 µM (retest, dose inferred, filed as 0.5)
[8] = at 50.0 µM (retest, dose inferred, filed as 5.0)

SMILES	growth inhibition [1, 7]	growth inhibition [1, 8]	growth inhibition ([1]; at 50.0 µM)	growth inhibition [2, 7]	growth inhibition [2, 8]	growth inhibition ([2]; at 50.0 µM)	growth inhibition [3, 7]	growth inhibition [3, 8]	growth inhibition ([3]; at 50.0 µM)	growth inhibition [4, 7]	growth inhibition [4, 8]	growth inhibition ([4]; at 50.0 µM)	growth inhibition [5, 7]	growth inhibition [5, 8]	growth inhibition ([5]; at 50.0 µM)	growth inhibition [6, 7]	growth inhibition [6, 8]	growth inhibition ([6]; at 50.0 µM)
C[CH2][Sn]([Br])([CH2]C)[c]1ccccc1CN(C)C	30%	76% (active)	46.2%	23%	69%	65.5%	9%	77% (active)	87.8% (active)	34%	53%	71.2% (active)	11%	78% (active)	86.8% (active)	22%	79% (active)	86.7% (active)
CC(=O)OC1CC[C@@]2(C)C(=CC[C@@H]3[C@@H]2CC[C@]2(C)C(OC(C)=O)[C@H](n4ccnc4)C[C@@H]32)C1 (some centres not stated)	22%	84% (active)	71.8% (active)	8%	52%	62.8%	14%	78% (active)	75.2% (active)	9%	58%	69.9%	-43%	74% (active)	77% (active)	17%	56%	91.2% (active)
CC(=O)C(CN(CC(C)C)CC(C)C)C(c1ccccc1)c1c(O)c2ccccc2oc1=O (configuration not stated)	0%	0%	80.1% (active)	-12%	-12%	73.7% (active)	-2%	-2%	85% (active)	-10%	-10%	83.2% (active)	-1%	-1%	78.8% (active)	7%	7%	81.9% (active)
CN(CCCl)Cc1ccc(OCc2ccccc2)c(OCc2ccccc2)c1	2%	98% (active)	99.7% (active)	-20%	99% (active)	99.6% (active)	0%	99% (active)	99.7% (active)	8%	98% (active)	98.1% (active)	0%	99% (active)	99.4% (active)	3%	99% (active)	99.6% (active)
c1ccc(N=c2snc(-c3ccccc3)s2)cc1	2%	2%	91.1% (active)	-3%	-2%	46.8%	4%	3%	73.5% (active)	3%	-2%	6.4%	-4%	2%	82.5% (active)	5%	6%	80.2% (active)
CC(CCc1ccccc1)NC(C)C(O)c1ccc(O)cc1 (configuration not stated)	1%	32%	49%	4%	55%	28.6%	23%	66%	52.2%	9%	42%	68.3%	9%	40%	64.8%	45%	71% (active)	78.1% (active)
O=C(CBr)Nc1ccc(Cl)cc1	99% (active)	99% (active)	98.8% (active)	99% (active)	99% (active)	99.3% (active)	99% (active)	99% (active)	99.6% (active)	98% (active)	99% (active)	98.7% (active)	98% (active)	99% (active)	99.4% (active)	98% (active)	98% (active)	99.2% (active)
CCCCCN1C(=O)C2C(C1=O)C1(Cl)C(Cl)=C(Cl)C2(Cl)C1(Cl)Cl (configuration not stated)	37%	95% (active)	97% (active)	35%	97% (active)	96.4% (active)	16%	95% (active)	96.4% (active)	16%	95% (active)	95.2% (active)	12%	96% (active)	97.5% (active)	33%	96% (active)	95.6% (active)
O=[As]c1ccc(O)c(O)c1 (configuration not stated)	11%	99% (active)	97% (active)	-4%	100% (active)	99.4% (active)	-4%	99% (active)	99.5% (active)	-9%	99% (active)	98.8% (active)	22%	99% (active)	99.2% (active)	6%	99% (active)	99.3% (active)
O=C1c2ccccc2C[CH]1[Hg][Cl] (configuration not stated)	99% (active)	99% (active)	99.2% (active)	100% (active)	100% (active)	99.5% (active)	100% (active)	99% (active)	99.3% (active)	99% (active)	99% (active)	96.2% (active)	99% (active)	99% (active)	98.7% (active)	99% (active)	99% (active)	99.3% (active)
O=[N+]([O-])c1ccc(N(CCO)CCO)c2c1no[n+]2[O-]	39%	92% (active)	81.4% (active)	25%	70% (active)	54.4%	35%	83% (active)	69.2%	8%	44%	44.3%	4%	40%	61.5%	42%	90% (active)	78.8% (active)
CCOC(=O)CNC(=O)C1C2c3ccccc3C(c3ccccc32)C1C(=O)O (configuration not stated)	3%	38%	90.3% (active)	3%	40%	95.4% (active)	0%	39%	96% (active)	1%	25%	95.9% (active)	1%	45%	94% (active)	-1%	32%	98.5% (active)
C[N+](C)(C)CC1CCCC(C[N+](C)(C)C)C1O (configuration not stated)	2%	65%	92.3% (active)	-3%	46%	43.4%	0%	81% (active)	76% (active)	-5%	39%	6.5%	-4%	70% (active)	67.7%	0%	80% (active)	95.2% (active)
Oc1c(Cl)cc(Cl)c2ccccc12.[Cu+2]	-5%	91% (active)	99.3% (active)	-34%	77% (active)	99.1% (active)	-5%	91% (active)	99.2% (active)	-1%	32%	98.7% (active)	-2%	93% (active)	99.5% (active)	0%	93% (active)	99.2% (active)
CCC[CH2][Sn]1([CH2]CCC)[O]C2C(O)OC(CO)C(O)C2[O]1 (configuration not stated)	84% (active)	99% (active)	99% (active)	74% (active)	99% (active)	99.3% (active)	82% (active)	99% (active)	99% (active)	64%	99% (active)	99% (active)	80% (active)	99% (active)	98.7% (active)	81% (active)	99% (active)	98.6% (active)
N#Cc1cc([N+](=O)[O-])c(Cl)c([N+](=O)[O-])c1	52%	99% (active)	91.5% (active)	46%	99% (active)	93% (active)	100% (active)	100% (active)	93.8% (active)	67%	101% (active)	93.3% (active)	101% (active)	100% (active)	92.7% (active)	37%	100% (active)	92.2% (active)
CCOP(=O)(OCC)C(O)c1ccccc1Cl (configuration not stated)	7%	4%	38.4%	7%	4%	-4.1%	3%	17%	9.15%	-5%	1%	35.5%	-5%	-6%	17.2%	7%	22%	2.9%
S=C=[N][Sn]([N]=C=S)([c]1ccccc1)[c]1ccccc1.c1ccc2nc(-c3ccc4ccccc4n3)ccc2c1	72% (active)	98% (active)	89.3% (active)	65%	99% (active)	91.2% (active)	84% (active)	99% (active)	91.5% (active)	51%	99% (active)	90.8% (active)	85% (active)	99% (active)	90% (active)	77% (active)	98% (active)	77.5% (active)
CC1=CC(=C2C=CC(=[N+](C)C)C=C2)C=C(C)S1	21%	72% (active)	55.6%	10%	91% (active)	71.6% (active)	9%	94% (active)	87.3% (active)	7%	82% (active)	77.7% (active)	-2%	96% (active)	87.7% (active)	11%	90% (active)	87% (active)

— PubChem BioAssay (NCI)
